Data as given in PubChem BioAssay (Tox21).
Several values for one entry are separate records, joined by “and”; a condition that tells them apart may be missing. Equal entries are not always repeated. Records with an inconclusive call do not appear. Activity calls are given as the source filed them. Unless noted, the call rests on the fitted dose curve; in most records, active means well fitted curve in the direction sought with a large enough effect in the repeat runs; inconclusive means weak or mixed curves; inactive means no such curve, though single readings can be large; an effect the other way counts as inactive or inconclusive.

What was measured:
[1] = target: Thyrotropin receptor (Homo sapiens) (UniProt P16473); assay: qHTS assay to identify small molecule antagonists of the thyroid stimulating hormone receptor (TSHR) signaling pathway (AID 1259385; calls by dose curve; further: nearly all actives have a fitted effect of over 20% in size)
Summary of the method: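 TSHR-HEK293 cells were plated and held 18 h at 37C/5% CO2, then given compound plus Ro20-1724 and stimulated with TSH at 1.5 ng/mL final. After 30 min at room temperature, cAMP was detected with cAMP-d2/anti-cAMP-cryptate (1 h) by fluorescence.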

[2] = qHTS assay to identify small molecule agonists of the estrogen receptor alpha (ER-alpha) signaling pathway in the presence of an antagonist - cell viability counter screen (AID 1259386);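 further: series mostly up to about 92 µM; cells exposed to compounds for 22 h at 37 °C before the viability read; nearly all actives have a fitted effect of over 30% in size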
Summary of the method: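 In this counter screen, compound effects on VM7Luc4E2 viability were tested in the presence of the antagonist ICI-182,780 at 10.0nM final. Compounds were dosed at 15 concentrations, exposure lasted 22hr, and the CellTiter-Fluor signal was read.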

[3] = target: Progesterone receptor (Homo sapiens) (UniProt P06401); assay: qHTS assay to identify small molecule agonists of the progesterone receptor (PR) signaling pathway (AID 1346784; calls by dose curve; further: nearly all actives have a fitted effect of over 30% in size)
Summary of the method: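 Seed PR-UAS-bla HEK 293T cells (2% charcoal-stripped FBS), incubate 6 hr at 37C; add compounds in DMSO, 16 hr at 37C; add LiveBLAzer B/G substrate, 2 hr RT; read fluorescence intensity.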

[4] = qHTS assay to identify small molecule antagonists of the progesterone receptor (PR) signaling pathway - cell viability counter screen (AID 1346798); further: series mostly up to about 92 µM; nearly all actives have a fitted effect of over 50% in size
Summary of the method: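 Measures cytotoxicity in parallel with the PR antagonist reporter read: HEK293T PR-UAS-bla cells get compound and R5020 for 16 hr, and remaining viable cells are quantified by CellTiter-Glo luminescence.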

[5] = qHTS assay to identify small molecule agonists of the progesterone receptor (PR) signaling pathway - cell viability counter screen (AID 1346799; calls by dose curve; further: nearly all actives have a fitted effect of over 45% in size)
Summary of the method: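 Using the same plates as the PR reporter screen, HEK293T PR-UAS-bla cells received compounds for 16 hr at 37C and were then lysed with CellTiter-Glo; luminescence was read 30 min later at room temperature.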

[6] = qHTS assay to identify small molecule antagonists of the TGF-beta/Smad signaling pathway - cell viability counter screen (AID 1346824); further: nearly all actives have a fitted effect of over 50% in size
Summary of the method: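 SBE-bla HEK 293T cells were plated overnight at 37 C, then given compounds in DMSO plus TGF-beta1 (added as 0.25 ng/mL solution) for 5 hr. After the bla read, CellTiter-Glo was added to the same wells and luminescence read after 30 min at room temperature.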

[7] = qHTS assay to identify small molecule agonists of the TGF-beta/Smad signaling pathway - cell viability counter screen (AID 1346829); further: top concentration of the series differs between compounds; nearly all actives have a fitted effect of over 45% in size
Summary of the method: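 In parallel with the Smad reporter read, viability of HEK 293T cells stably carrying SBE-bla is quantified by ATP luminescence following 5 hr compound treatment.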

[8] = qHTS assay to identify small molecule agonists of the TGF-beta/Smad signaling pathway (AID 1346859; active means well fitted activation curve with a large enough effect in the signal ratio in the repeat runs, not every such curve was filed as active; the % refers to the signal ratio; further: series mostly up to about 77 µM)
Summary of the method: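 Beta-lactamase reporter activity downstream of Smad binding elements was measured in stably transfected HEK 293T cells; compounds were incubated for 5 hr, substrate for 2 hr at room temperature.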

[9] = target: Thyrotropin-releasing hormone receptor (Homo sapiens) (UniProt P34981); assay: qHTS assay to identify small molecule antagonists of the thyrotropin-releasing hormone receptor (TRHR) signaling pathway (AID 1346877; active means well fitted inhibition curve with a large enough effect in the repeat runs, not every such curve was filed as active; further: series mostly up to about 51 µM)
Summary of the method: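 Kinetic fluorescence (3 min, 1 s resolution) following stimulation with TRH at 1 nM final; HEK293 cells bearing human TRHR; 5 min compound preincubation at RT; concentration-response over 15 points, triplicates.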

[10] = Human pregnane X receptor (PXR) small molecule agonists, qHTS cell viability counter screen (AID 1346977); further: nearly all actives have a fitted effect of over 50% in size
Summary of the method: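 After a 5hr pre-incubation, PXR-Luc HepG2 cells received compounds plus positive control in DMSO and were kept 24hr at 37C. Cell viability was quantified by fluorescence from CellTiter-Fluor added for the final hour.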

[11] = Caspase-3/7 induction in HepG2 cells by small molecules, qHTS assay (AID 1346978); further: nearly all actives have a fitted effect of over 15% in size
Summary of the method: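 Wild-type HepG2 cells (2,000/well) were settled 5 h at 37 C, 5% CO2, then exposed to compounds in DMSO for 17 h. Caspase-3/7 activity was read by luminescence 30 min after adding Caspase-Glo 3/7 reagent at room temperature.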

[12] = Caspase-3/7 induction in CHO-K1 cells by small molecules, qHTS cell viability counter screen (AID 1346979); further: nearly all actives have a fitted effect of over 35% in size; further: potency means the concentration at half of the fitted maximal effect
Summary of the method: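 Multiplexed with Caspase-Glo 3/7 in CHO-K1 cells, this counter screen added CellTiter-Fluor after 16hr of compound exposure and recorded fluorescence 1hr later.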

[13] = Caspase-3/7 induction in CHO-K1 cells by small molecules, qHTS assay (AID 1346980); further: nearly all actives have a fitted effect of over 15% in size
Summary of the method: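 Wild-type cells were seeded at 1,500 per well and settled 5 hr at 37 C, 5% CO2, then exposed to DMSO-dissolved compounds for 17 hr. Caspase-Glo 3/7 reagent was added, and luminescence was read after 30min at room temperature.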

[14] = Caspase-3/7 induction in HepG2 cells by small molecules, qHTS cell viability counter screen (AID 1346981); further: series mostly up to about 92 µM; nearly all actives have a fitted effect of over 30% in size
Summary of the method: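 In this quantitative HTS counter screen, compounds delivered in DMSO were left on unmodified HepG2 cells for 16 hr at 37 C. Viability was then determined fluorometrically with CellTiter-Fluor, in parallel with caspase-3/7 induction in the same wells.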

[15] = target: Nuclear receptor subfamily 1 group I member 2 (Homo sapiens) (UniProt O75469); assay: Human pregnane X receptor (PXR) small molecule agonists, qHTS assay (AID 1346982); further: nearly all actives have a fitted effect of over 35% in size; further: potency means the concentration at half of the fitted maximal effect
Summary of the method: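 Reporter HepG2 cells expressing PXR-Luc are cultured in charcoal-stripped FBS (5%), treated with compounds for 24 hr at 37 C, and assayed by ONE-Glo luminescence after 30 min at room temperature.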

[16] = target: Nuclear receptor subfamily 1 group I member 2 (Homo sapiens) (UniProt O75469); assay: CYP3A4 induction through human pregnane X receptor (PXR) by small molecules, qHTS assay (AID 1346984); further: nearly all actives have a fitted effect of over 40% in size
Summary of the method: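 Induction measured in HepG2-based DPX-2 cells co-expressing human PXR and a CYP3A4 promoter-driven luciferase. After a 24-hour compound exposure, cells received CYP3A4 luciferin substrate at 3uM final for 3 hours, and light output was then recorded.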

[17] = target: Nuclear receptor subfamily 1 group I member 2 (Homo sapiens) (UniProt O75469); assay: Human pregnane X receptor (PXR) activation by small molecules, qHTS assay (AID 1346985); further: nearly all actives have a fitted effect of over 40% in size
Summary of the method: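 DPX-2 cells (HepG2 co-transfected with a PXR response element and a CYP3A4-promoter luciferase construct) were seeded at 2,000 per well, rested 5 hr at 37C, then exposed to DMSO-dissolved compounds for 24 hr. Activation was read as luciferase luminescence.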

[18] = target: Thyrotropin-releasing hormone receptor (Homo sapiens) (UniProt P34981); assay: qHTS assay to identify small molecule agonists of the thyrotropin-releasing hormone receptor (TRHR) signaling pathway (AID 1346891; calls by dose curve;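 further: HEK293 cells expressing TRHR with calcium dye readout; series mostly up to about 58 µM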)
Summary of the method: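 Overnight-plated (18 h, 37 °C, 5% CO2) TRHR-Hek293 cells; 2 h calcium dye at 37 °C; compound in DMSO; 3-min kinetic fluorescence read.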

[19] = target: Progesterone receptor (Homo sapiens) (UniProt P06401); assay: qHTS assay to identify small molecule antagonists of the progesterone receptor (PR) signaling pathway (AID 1346795; active means well fitted inhibition curve with a large enough effect in the signal ratio in the repeat runs, not every such curve was filed as active; the % refers to the signal ratio; further: potency means the concentration at half of the fitted maximal effect)
Summary of the method: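 Screening used a GripTite HEK293T line with PR-responsive UAS-beta-lactamase. Cells were challenged with compound in the presence of 1 nM R5020 final for 16 hr at 37C; B/G FRET substrate, 2 hr room temperature, fluorescence.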

[20] = target: Nuclear receptor subfamily 1 group I member 2 (Rattus norvegicus) (UniProt Q9R1A7); assay: Rat pregnane X receptor (rPXR) activation by small molecules, qHTS assay (AID 1346983); conditions: rPXR luciferase reporter cells, One-Glo luminescence, 24 h; active compounds read high; further: nearly all actives have a fitted effect of over 20% in size
Summary of the method: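 Cell-based rPXR luciferase reporter assay, 2,000 cells per well, rested 5hr at 37 C before compound addition in DMSO, then 24 hr at 37 C. One-Glo reagent was added and luminescence read after 30 min at room temperature.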
On the % scale 0 is the no-effect control and ±100 the full control effect.

Sequence of Thyrotropin-releasing hormone receptor (Homo sapiens) (P34981 whole entry, looked up): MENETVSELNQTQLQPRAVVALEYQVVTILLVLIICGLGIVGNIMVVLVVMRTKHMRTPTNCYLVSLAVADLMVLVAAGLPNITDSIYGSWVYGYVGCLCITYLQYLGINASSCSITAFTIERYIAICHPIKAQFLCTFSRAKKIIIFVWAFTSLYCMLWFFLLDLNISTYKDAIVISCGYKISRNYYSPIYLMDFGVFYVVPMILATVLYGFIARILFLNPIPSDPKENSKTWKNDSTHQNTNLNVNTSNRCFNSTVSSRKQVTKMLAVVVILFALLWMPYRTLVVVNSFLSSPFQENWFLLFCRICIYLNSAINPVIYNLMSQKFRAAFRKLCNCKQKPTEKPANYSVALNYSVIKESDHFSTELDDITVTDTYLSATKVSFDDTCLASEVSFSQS
Sequence of Progesterone receptor (Homo sapiens) (P06401 whole entry, looked up): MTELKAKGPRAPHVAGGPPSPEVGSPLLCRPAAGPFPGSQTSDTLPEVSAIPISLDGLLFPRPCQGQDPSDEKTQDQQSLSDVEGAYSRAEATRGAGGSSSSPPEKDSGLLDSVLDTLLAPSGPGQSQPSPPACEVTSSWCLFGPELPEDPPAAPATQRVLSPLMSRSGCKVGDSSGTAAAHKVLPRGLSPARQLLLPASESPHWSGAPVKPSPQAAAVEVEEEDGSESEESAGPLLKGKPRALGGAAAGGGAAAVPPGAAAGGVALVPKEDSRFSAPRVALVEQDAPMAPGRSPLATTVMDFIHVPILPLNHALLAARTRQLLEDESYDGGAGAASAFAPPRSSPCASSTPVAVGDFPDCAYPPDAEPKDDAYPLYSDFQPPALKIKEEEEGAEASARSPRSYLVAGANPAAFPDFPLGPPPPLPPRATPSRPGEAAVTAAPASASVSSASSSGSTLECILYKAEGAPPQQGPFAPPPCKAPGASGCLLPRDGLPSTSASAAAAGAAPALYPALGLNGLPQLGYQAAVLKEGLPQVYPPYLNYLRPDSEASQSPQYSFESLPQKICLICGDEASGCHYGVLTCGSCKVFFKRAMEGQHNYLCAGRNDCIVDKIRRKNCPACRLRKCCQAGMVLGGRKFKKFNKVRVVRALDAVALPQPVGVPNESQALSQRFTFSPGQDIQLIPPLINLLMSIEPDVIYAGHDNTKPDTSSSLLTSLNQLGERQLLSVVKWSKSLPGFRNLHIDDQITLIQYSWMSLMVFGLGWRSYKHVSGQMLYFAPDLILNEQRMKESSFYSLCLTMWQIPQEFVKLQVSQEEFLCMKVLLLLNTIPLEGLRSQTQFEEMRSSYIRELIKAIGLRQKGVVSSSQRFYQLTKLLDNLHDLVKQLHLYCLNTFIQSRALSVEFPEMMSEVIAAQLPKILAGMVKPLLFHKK
Sequence of Nuclear receptor subfamily 1 group I member 2 (Homo sapiens) (O75469 whole entry, looked up): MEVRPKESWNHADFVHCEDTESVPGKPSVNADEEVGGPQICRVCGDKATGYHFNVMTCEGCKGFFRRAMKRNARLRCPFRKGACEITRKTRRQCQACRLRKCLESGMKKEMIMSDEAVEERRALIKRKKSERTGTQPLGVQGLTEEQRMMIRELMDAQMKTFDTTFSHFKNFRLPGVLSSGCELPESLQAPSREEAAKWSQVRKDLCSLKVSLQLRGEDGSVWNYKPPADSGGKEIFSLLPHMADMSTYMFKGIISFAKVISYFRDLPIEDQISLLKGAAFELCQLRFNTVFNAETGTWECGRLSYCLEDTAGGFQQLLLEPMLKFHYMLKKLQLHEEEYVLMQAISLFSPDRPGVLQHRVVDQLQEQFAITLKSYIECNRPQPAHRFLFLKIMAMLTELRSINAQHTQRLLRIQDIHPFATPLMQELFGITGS
Sequence of Thyrotropin receptor (Homo sapiens) (P16473 whole entry, looked up): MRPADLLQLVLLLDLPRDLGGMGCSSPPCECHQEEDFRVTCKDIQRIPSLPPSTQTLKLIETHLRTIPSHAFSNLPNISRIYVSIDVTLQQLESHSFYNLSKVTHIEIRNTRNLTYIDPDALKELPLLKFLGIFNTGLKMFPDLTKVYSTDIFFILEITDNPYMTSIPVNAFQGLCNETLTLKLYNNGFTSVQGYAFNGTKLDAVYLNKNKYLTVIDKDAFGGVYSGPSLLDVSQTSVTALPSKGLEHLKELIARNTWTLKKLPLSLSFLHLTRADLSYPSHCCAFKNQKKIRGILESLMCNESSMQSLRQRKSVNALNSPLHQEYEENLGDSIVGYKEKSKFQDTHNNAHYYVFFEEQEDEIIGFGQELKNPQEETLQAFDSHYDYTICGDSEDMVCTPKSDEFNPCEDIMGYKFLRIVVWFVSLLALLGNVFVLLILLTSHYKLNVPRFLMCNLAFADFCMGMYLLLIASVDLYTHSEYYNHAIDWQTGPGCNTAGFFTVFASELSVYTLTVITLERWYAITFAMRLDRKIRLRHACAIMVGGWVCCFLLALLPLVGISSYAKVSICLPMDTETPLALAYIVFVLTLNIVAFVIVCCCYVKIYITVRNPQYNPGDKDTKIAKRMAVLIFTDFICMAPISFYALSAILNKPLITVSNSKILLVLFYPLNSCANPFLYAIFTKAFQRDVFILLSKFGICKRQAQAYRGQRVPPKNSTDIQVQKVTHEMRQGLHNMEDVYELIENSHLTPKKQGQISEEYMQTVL
Sequence of Nuclear receptor subfamily 1 group I member 2 (Rattus norvegicus) (Q9R1A7 whole entry, looked up): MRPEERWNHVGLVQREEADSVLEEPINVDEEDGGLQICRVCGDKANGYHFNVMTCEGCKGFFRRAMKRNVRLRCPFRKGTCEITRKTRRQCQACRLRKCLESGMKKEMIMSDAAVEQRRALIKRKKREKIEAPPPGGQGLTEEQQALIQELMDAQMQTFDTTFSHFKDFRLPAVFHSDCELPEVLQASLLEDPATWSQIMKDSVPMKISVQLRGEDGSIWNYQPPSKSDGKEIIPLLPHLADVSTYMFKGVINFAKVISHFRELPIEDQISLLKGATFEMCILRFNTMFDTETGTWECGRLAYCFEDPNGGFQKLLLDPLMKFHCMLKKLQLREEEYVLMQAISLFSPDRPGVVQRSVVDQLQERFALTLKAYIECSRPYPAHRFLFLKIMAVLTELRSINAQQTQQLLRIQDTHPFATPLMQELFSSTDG

O=C(O)Cc1ccc(CCNS(=O)(=O)c2ccc(Cl)cc2)cc1
inactive: Potency [1] | Potency [2] | Potency [3] | Potency [4] | Potency [5] | Potency [6] | outcome [7] | outcome [8] | outcome [9] | Potency [10] | Potency [11] | Potency [12] | outcome [13] | Potency [14] | Potency [15] | Potency [16] | Potency [17]

O=C(c1ccccc1)C1CCCCC1
inactive: Potency [1] | Potency [2] | Potency [4] | Potency [5] | Potency [6] | outcome [7] | outcome [8] | outcome [9] | outcome [18] | Potency [10] | Potency [11] | Potency [12] | outcome [13] | Potency [14] | Potency [15]

CC1(C)C(O)C(C)(C)C1O (configuration not stated)
inactive: Potency [1] | Potency [2] | Potency [4] | Potency [5] | Potency [6] | outcome [7] | outcome [8] | Potency [10] | Potency [11] | Potency [12] | outcome [13] | Potency [14] | Potency [15]

OCCOc1ccc(OCCO)cc1
inactive: Potency [1] | Potency [2] | Potency [19] | Potency [4] | Potency [5] | Potency [6] | outcome [7] | outcome [8] | Potency [10] | Potency [11] | Potency [12] | outcome [13] | Potency [14] | Potency [15]

CCOC(=O)Nc1ccc(NCc2ccc(F)cc2)nc1N
inactive: Potency [1] | Potency [2] | Potency [19] | Potency [5] | Potency [6] | outcome [8] | Potency [10] | Potency [11] | Potency [12] | outcome [13] | Potency [14] | Potency [15] | max activation [20] 1.97% | Potency [16]

CCCCC/C=C\CCC=O
inactive: Potency [1] | Potency [2] | Potency [19] | Potency [6] | outcome [7] | outcome [8] | outcome [9] | outcome [18] | Potency [10] | Potency [11] | Potency [12] | outcome [13] | Potency [14] | Potency [15]

Nc1c2c(nc3ccccc13)CCCC2O (configuration not stated)
inactive: Potency [1] | Potency [2] | Potency [4] | Potency [5] | Potency [6] | outcome [7] | outcome [8] | outcome [9] | outcome [18] | Potency [10] | Potency [11] | Potency [12] | outcome [13] | Potency [14] | Potency [15]

CC(=O)OCC(=O)[C@@]1(O)CCC2C3CCC4=CC(=O)CC[C@]4(C)C3[C@@H](O)C[C@@]21C (some centres not stated)
inactive: Potency [1] | Potency [2] | Potency [5] | Potency [6] | outcome [7] | outcome [8] | Potency [10] | Potency [11] | Potency [12] | outcome [13] | Potency [14] | Potency [15]

CC(=O)Nc1ccc(S(N)(=O)=O)cc1
inactive: Potency [1] | Potency [2] | Potency [19] | Potency [5] | outcome [7] | outcome [8] | outcome [9] | outcome [18] | Potency [10] | Potency [11] | Potency [12] | Potency [14] | Potency [15]

COCCCOCCCOC
inactive: Potency [1] | Potency [2] | Potency [19] | Potency [4] | Potency [5] | Potency [6] | outcome [8] | outcome [9] | Potency [10] | Potency [11] | Potency [12] | Potency [14] | Potency [15]

CC(C)(C)c1ccc(O)c(O)c1
active: Potency [19] 50.2 µM and 44.5 µM | Potency [12] 63.2 µM and 57.7 µM | Potency [15] 63.2 µM and 27.3 µM
inactive: Potency [1] | Potency [3] | Potency [6] | outcome [7] | outcome [8] | outcome [9] | Potency [10] | Potency [11] | outcome [13]

CC(C)NCC(O)c1ccc(NS(C)(=O)=O)cc1 (configuration not stated)
inactive: Potency [1] | Potency [2] | Potency [19] | Potency [4] | Potency [5] | Potency [6] | outcome [8] | outcome [9] | outcome [18] | Potency [10] | Potency [11] | Potency [12] | outcome [13] | Potency [14] | Potency [15] | Potency [16] | Potency [17]

CC[N+](C)(C)c1cccc(O)c1
inactive: Potency [1] | Potency [2] | Potency [4] | Potency [5] | Potency [6] | outcome [7] | outcome [8] | Potency [10] | Potency [11] | Potency [12] | Potency [14]

Nc1c[n+](N2CCOCC2)no1
inactive: Potency [1] | Potency [2] | Potency [19] | Potency [4] | Potency [5] | Potency [6] | outcome [7] | outcome [8] | outcome [9] | outcome [18] | Potency [10] | Potency [11] | Potency [12] | Potency [14] | Potency [15]

CC(C)(c1ccc(O)cc1)c1ccc(O)cc1
inactive: Potency [1] | Potency [2] | Potency [6] | outcome [7] | outcome [8] | outcome [9] | outcome [18] | Potency [10] | Potency [11] | outcome [13] | Potency [14]
active: Potency [19] 15.2 µM | Potency [12] 69.8 µM | Potency [15] 24.1 µM and 9.86 µM

CCC(C)C1CCCCC1=O (configuration not stated)
inactive: Potency [1] | Potency [2] | Potency [4] | Potency [5] | Potency [6] | outcome [7] | outcome [8] | outcome [9] | outcome [18] | Potency [10] | Potency [11] | Potency [12] | outcome [13] | Potency [14] | Potency [15]

Cc1cccc(C)c1NC(=O)C(C)N (configuration not stated)
inactive: Potency [1] | Potency [2] | Potency [4] | Potency [6] | outcome [7] | outcome [8] | Potency [10] | Potency [11] | Potency [12] | Potency [14] | Potency [15] | Potency [16] | Potency [17]
